Inconclusive results are not listed. Activity calls are given as the source filed them. The call rests on the fitted dose curve; in most records, active means well fitted cell-killing curve with a large enough effect; inconclusive means small, poorly fitted or top-dose-only effect, or effect the other way; inactive means flat fitted curve, though single readings scatter.
Columns and labels:
Assay in all cases: Primary qHTS to identify gynecologic anti-cancer compounds using libraries of approved drugs and bioactive compounds (AID 1345084); further: nearly all actives have a fitted effect of over 55% in size
Conditions in all cases: Gynecologic cancer cell panel viability, ATPlite luminescence, 48 h; series mostly up to 57.5 µM
OV90 = test system: OV90
Method in brief: (§1)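 Five-point cytotoxicity, 48 h drug exposure at 37 C, 5% CO2, on cells seeded 16 h beforehand. ATP content read by ATPlite luminescence.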

PA-1 = test system: PA-1
Method in brief: as §1

SKOV3 = test system: SKOV3
Method in brief: as §1

Tov-21-G = test system: Tov-21-G
Method in brief: as §1

Tov112D = test system: Tov112D
Method in brief: as §1
On the % scale 0 is the no-effect control and ±100 the full control effect.

CC(=O)C1CCC(=O)N1Cc1ccccc1 (stereo not given)
inactive: Potency (OV90) | Potency (PA-1) | Potency (SKOV3) | Potency (Tov-21-G) | Potency (Tov112D)

CC1OC(OC2C(OC3C(O[C@H]4CC[C@@]5(C)C(CC[C@]6(C)C5C(=O)CC5=C7CC(C)(C)CC(O)[C@]7(C)CC[C@]56C)C4(C)C)OC(C(=O)O)C(O)C3O)OCC(O)C2O)C(O)C(O)C1O (stereo not given in full)
inactive: activity change, negative = cytotoxicity (OV90) -4.22% [at 11.6 µM] | activity change, negative = cytotoxicity (PA-1) 14.2% [at 11.6 µM] | activity change, negative = cytotoxicity (SKOV3) 29.3% [at 11.6 µM] | activity change, negative = cytotoxicity (Tov-21-G) 4.68% [at 11.6 µM] | activity change, negative = cytotoxicity (Tov112D) 3.63% [at 11.6 µM]

CC1(C)CC[C@]2(C(=O)O[C@@H]3O[C@H](CO)[C@@H](O)[C@H](O)[C@H]3O)CC[C@]3(C)C(=CCC4[C@@]5(C)CC[C@H](O[C@@H]6O[C@H](C(=O)O)[C@@H](O)[C@H](O)[C@H]6OC6OC(CO)C(O)C(O)C6O)C(C)(C)C5CC[C@]43C)[C@@H]2C1 (stereo not given in full)
inactive: activity change, negative = cytotoxicity (OV90) 1.96% [at 11.6 µM] | activity change, negative = cytotoxicity (PA-1) 17.8% [at 11.6 µM] | activity change, negative = cytotoxicity (SKOV3) 14.1% [at 11.6 µM] | activity change, negative = cytotoxicity (Tov-21-G) 6.86% [at 11.6 µM] | activity change, negative = cytotoxicity (Tov112D) 7.56% [at 11.6 µM]

COC(=O)[C@]1(Cc2ccc(O)c(CC=C(C)C)c2)OC(=O)C(O)=C1c1ccc(O)cc1
inactive: Potency (OV90) | Potency (PA-1) | Potency (SKOV3) | Potency (Tov-21-G) | Potency (Tov112D)

C=C(C(=O)O)[C@@H]1CC[C@@]2(C)CC[C@@H](O)C(=C)C2C1 (stereo not given in full)
inactive: Potency (OV90) | Potency (PA-1) | Potency (SKOV3) | Potency (Tov-21-G) | Potency (Tov112D)

C=C(C(=O)O)[C@@H]1CC[C@@]2(C)CCC[C@@](C)(O)[C@@H]2C1
inactive: Potency (OV90) | Potency (PA-1) | Potency (SKOV3) | Potency (Tov-21-G) | Potency (Tov112D)

Source: PubChem BioAssay (NCATS)
